Bioassay records (PubChem BioAssay)
Compounds with a hit are over-represented: about 2.9% of the library has one in this group of screens.
Mcl1 Bid PPI = Mcl-1/Bid interaction inhibition; Q07820; TR-FRET Mcl-1/Bid-Dy647 peptide binding, 1536-well; actives 0.97% (n = 220,000); inhibition, % at 21.7 µM;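 active = compounds that cut the binding signal by more than half at the single screening dose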;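 also: His-tagged Mcl-1 with europium anti-His antibody binding Bid BH3 peptide; 0% = Mcl-1 plus peptide wells and 100% = peptide-only wells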
Bim-Mcl-1 = inhibitors of Bim-Mcl-1 interaction, human; inhibition, % at 10 µM; AID 1009; Bead-based flow cytometry, Bim peptide-Mcl-1 binding; actives 0.1% (n = 190,000); in the data active = inhibition above about 40%;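 also: 0% = no compound tracer wells and 100% = peptide blocker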
Pf gamet viab = P. falciparum stage V gametocyte viability inhibition; P. falciparum stage V gametocytes, ATP luminescence, 24 h; inhibition, % at 10.9 µM; actives 0.065% (n = 150,000); AID 743093;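 active = inhibition above the mean plus 3 SD of compounds within the control limits, set per campaign, cut at about 38% in these data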;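 also: 0% = DMSO wells and 100% = medium only without gametocytes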
Mcl1-Noxa inh = Mcl-1/Noxa interaction inhibition. Q07820. TR-FRET Mcl-1/Noxa peptide binding, 2 h. inhibition, % at 21.7 µM. actives 1.5% (n = 220,000);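 active = compounds that cut the protein-peptide binding signal by more than 50% relative to plate controls in a single-dose test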;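 also: His-tagged Mcl-1 with rhodamine Noxa BH3 peptide and terbium anti-His antibody; 0% = Mcl-1 plus Noxa peptide wells and 100% = peptide-only wells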
Hck-Nef inh = blocks Nef-activated human Hck kinase; P08631; Recombinant Hck-YEEI plus Nef, Z-Lyte FRET kinase assay; inhibition, % at 20 µM; actives 0.68% (n = 220,000);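 active = Hck-Nef kinase inhibition above about 50%, limit read from the data; inactive = inhibition below that limit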;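 also: 0% = DMSO with Hck plus Nef and 100% = Hck alone without Nef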
Target sequence (P08631 whole entry, looked up): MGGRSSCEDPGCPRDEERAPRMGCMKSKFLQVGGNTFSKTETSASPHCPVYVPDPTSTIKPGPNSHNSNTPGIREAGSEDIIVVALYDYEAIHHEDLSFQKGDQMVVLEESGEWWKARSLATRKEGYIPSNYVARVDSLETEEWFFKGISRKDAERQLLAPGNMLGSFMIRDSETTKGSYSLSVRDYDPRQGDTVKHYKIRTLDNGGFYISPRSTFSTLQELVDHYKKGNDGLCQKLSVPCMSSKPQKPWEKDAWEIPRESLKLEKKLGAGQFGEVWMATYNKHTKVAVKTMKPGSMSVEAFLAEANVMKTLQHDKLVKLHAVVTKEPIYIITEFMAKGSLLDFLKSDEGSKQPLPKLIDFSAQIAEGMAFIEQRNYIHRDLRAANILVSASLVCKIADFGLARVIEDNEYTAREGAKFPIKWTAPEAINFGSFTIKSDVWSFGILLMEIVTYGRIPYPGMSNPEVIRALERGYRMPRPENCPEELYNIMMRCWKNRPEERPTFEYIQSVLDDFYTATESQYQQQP
14-3-3 Bad inh = disrupts binding of bovine 14-3-3 zeta to phospho-Bad peptide | AID 781 | inhibition, % at 21.7 µM | P63103 | actives 0.71% (n = 220,000) | TR-FRET 14-3-3zeta/Dy647-pBad peptide displacement, 1 h;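 active = inhibition above about 70%, limit read from the data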;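 also: 0% = full 14-3-3 plus peptide FRET controls and 100% = background without 14-3-3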
Hck-Nef confirm = Hck-Nef kinase inhibition, confirmation | shares compounds with Hck-Nef inh | Recombinant Hck-YEEI:Nef, Z-Lyte FRET kinase assay | calls only at 10 µM | actives 28% (n = 1,300) | AID 463188;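 active = average inhibition of at least 50%, with Z-scores no higher than 3 in both the phospho-tyrosine peptide and fluorescence counterscreens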
Active calls of the source: *; i = inactive; / = not tested or not shown; + = active, no number; [ ] = dose if it differs, or a comment.

SMILES | Mcl1 Bid PPI | Bim-Mcl-1 | Pf gamet viab | Mcl1-Noxa inh | Hck-Nef inh | 14-3-3 Bad inh | Hck-Nef confirm
CC[C@H](C)NC(=O)CCCCCn1c(=S)[nH]c2c([nH]c3ccc(OC)cc32)c1=O | -29 | 0 | -14 | 24 | 52* | 6 | i
CCN1C(=O)/C(=C\c2ccc(-c3ccc([N+](=O)[O-])cc3OC)o2)SC1=Nc1cccc(C(=O)O)c1 | 70* | -6 | / | 98* | 70* | 60 | i
N=C1/C(=C/c2ccc(-c3cccc(C(=O)O)c3)o2)C(=O)N=C2SC=C(c3ccccc3)N12 | 98* | 0 | 13 | 109* | 91* | 93* | +
C/C(=N\NC(=O)c1ccc(OC2OCCOC2Oc2ccc(C(=O)N/N=C(\C)c3ccncc3)cc2)cc1)c1ccncc1 (centres undefined) | 31 | / | 2 | -53 | 61* | -25 | i
COc1ccc(C2CC(c3cccs3)=NN2c2ccc(C=O)cc2)cc1 (centres undefined) | -23 | 4 | -24 | -28 | 54* | -20 | i
O=C(NCc1ccco1)c1cccn2c(=O)c3sccc3nc12 | / | / | -36 | / | 2 | / | /
CC(C)(C)C(=O)N/C(N)=N/c1nc2ccccc2o1 | -7 | / | 18 | 9 | 16 | -15 | /
[O-]/C(=C(\C(=S)Nc1cccc2ccccc12)[n+]1ccccc1)c1ccc(OC(F)F)cc1 | -56 | 2 | 4 | 23 | 4 | -12 | /
Cc1ccc(C(=O)Nc2cccc(C(F)(F)F)c2)cc1Nc1cncnc1 | / | / | -7 | / | / | / | /
Cn1c(N)c(C(=O)COC(=O)c2nc(Cl)ccc2Cl)c(=O)n(C)c1=O | -11 | 8 | 12 | 18 | 20 | -1 | /
COc1ccccc1N1CCN(CC(=O)NCC2CCCO2)CC1 (centres undefined) | 47 | -16 | / | 33 | 0 | 75* | /
CC(=O)Nc1sc(N/N=C\c2ccc(O)cc2)nc1-c1cccs1 | -71 | / | -25 | 104* | 60* | 4 | i
Cc1nc(C)c(CC(=O)N2CCc3c([nH]c4ccccc34)C2c2ccccn2)s1 (centres undefined) | -35 | 2 | 0 | 18 | + | -8 | i
O=c1cc(-c2ccc(O)c(-c3c(O)cc(O)c4c(=O)cc(-c5ccc(O)cc5)oc34)c2)oc2cc(O)cc(O)c12 | 22 | 0 | 18 | 112* | 53* | 3 | +
O=C(Nc1ccc(N2CCCC2)cc1)C(c1ccccc1)c1ccccc1 | -1 | 0 | / | / | 59* | 68 | i
COc1cccc2cc(-c3cn4ccc(C)cc4n3)c(=O)oc12 | / | / | -7 | / | 39 | / | /
COc1cc2ncnc(NCc3ccc(C)o3)c2cc1OC | -62 | -2 | -19 | -1 | 78* | -10 | i
COc1ccc(C(=O)OC(C)CN2CCN(C)CC2)cc1OC (centres undefined) | 42 | -1 | / | 17 | 6 | 89* | /
COc1ccc(/C=C2\CCn3c2nc2cc(C(=O)O)ccc2c3=O)cc1OC | 7 | / | 2 | 39 | 11 | 4 | /
CC(=O)OCC1=C(C(=O)O)N2C(=O)C(NC(=O)c3ccc(COc4ccc(Cl)cc4)o3)C2SC1 (centres undefined) | -19 | -2 | -14 | 31 | 64* | 15 | i
COc1cc(Nc2ncnc(N)n2)cc(OC)c1 | -8 | / | -6 | 0 | 62* | 0 | +
COc1ccc(/C=N/NC(=O)c2cc(O)c(O)c(O)c2)cc1Cn1cc([N+](=O)[O-])cn1 | -101 | 10 | -9 | 93* | 50* | 28 | i
Cc1ncc([N+](=O)[O-])n1Cc1ccccc1F | -7 | 4 | 2 | 4 | 21 | -7 | /
Cc1ccc2nc(Cl)c(/C=N/NC(=O)[C@H]3C[C@@H]3c3ccccc3)cc2c1 | -2 | -3 | 15 | 6 | 4 | -2 | /
Cn1c(-c2ccc(F)cc2)cnc1NCc1cccc(F)c1 | 14 | 1 | / | 34 | -2 | 79* | /
SMILES | Mcl1 Bid PPI | Bim-Mcl-1 | Pf gamet viab | Mcl1-Noxa inh | Hck-Nef inh | 14-3-3 Bad inh | Hck-Nef confirm
C#CCOCCOCCOCCNc1nc(N2CCN(C(=O)[C@H]([C@@H](C)CC)n3cc([C@@H](N)Cc4ccc(O)cc4)nn3)CC2)nc(N2CCN(C(=O)[C@H]([C@@H](C)CC)n3cc([C@@H](N)CC(C)C)nn3)CC2)n1 | -1 | 0 | -21 | 15 | -8 | 2 | /
Cc1oc2cc(O)cc(O)c2c(=O)c1-c1ccc2c(c1)OCCCO2 | 18 | -6 | -14 | 21 | 3 | -5 | /
COc1ccc(N=C2S/C(=C\c3ccc(OCC(=O)O)cc3)C(=O)N2CCc2c[nH]c3ccccc23)cc1 | 49 | -10 | 15 | 70* | 13 | 69 | /
CCOC(=O)c1cnc(-n2nc(C)cc2C)nc1Nc1ccc(C)cc1 | 0 | -1 | / | 33 | 2 | -5 | /
Cc1ccc(-c2csc(Nc3ccc(C(=O)O)cc3)[n+]2Cc2ccccc2)cc1 | -96 | 0 | -9 | 46 | 85* | 16 | +
O=C(O)c1ccc(-c2nc(-c3ccc(Cl)c(Cl)c3)cs2)cc1 | 5 | -1 | / | -2 | 28 | 8 | /
COc1cc2[nH]c(=S)n(Cc3cccs3)c(=O)c2cc1OC | -23 | 7 | -10 | -2 | 59* | -4 | i
COc1ccc(-c2cnnc(N/N=C/c3ccc(O)cc3)n2)cc1 | 25 | 0 | 8 | 88* | 71* | 36 | i
CC(C)=NNC1=NC(C)(C)Cc2ccccc21 | -43 | / | -15 | -4 | 16 | 0 | /
CCOCCCn1c(=NC(=O)c2ccco2)c(C(=O)OCC)cc2c(=O)n3cccc(C)c3nc21 | -13 | / | 4 | 9 | 133* | -1 | /
CCOC(=O)c1cc2c(=O)n3cccc(C)c3nc2n(CC(C)C)c1=NC(=O)c1ccco1 | -11 | / | -5 | 17 | + | -6 | i
CCN1CCN(Cc2ccc(NC(=O)c3ccc(C)c(NC(=O)c4ccno4)c3)cc2C(F)(F)F)CC1 | -35 | / | / | 12 | 101* | 1 | +
O=C(O)c1ccc(N/N=C/c2ccc(-c3cccc(Cl)c3)o2)cc1 | -23 | / | 11 | 40 | 53* | -7 | i
COc1cccc(NC(=O)CCN2C(=O)c3ccc([N+](=O)[O-])cc3C2=O)c1 | -19 | 4 | -12 | -6 | 20 | -1 | /
COc1cc(C)nc2nc(SCc3ccccc3)nn12 | -38 | 0 | / | 20 | -1 | -6 | /
CC(C)C[C@H]1CN=C(Nc2ccccc2)N1CCc1ccc(F)cc1 | / | / | -16 | / | / | / | /
O=C(/C=C/c1ccco1)NC(=S)Nc1ccccc1N1CCCC1 | -57 | 2 | 3 | 1 | 21 | -8 | /
COc1ccc(CCn2c(=S)[nH]c3cc(C(=O)NCc4ccco4)ccc3c2=O)cc1OC | 52* | -3 | / | 8 | 75* | 77* | +
O=C(NC(c1ccccc1)c1ccccc1)C1CCCC1 | -15 | -3 | 7 | 11 | 2 | -1 | /
CCOC(=O)COc1ccc(/C=C2/SC(=Nc3ccccc3)N(Cc3cccnc3)C2=O)cc1OC | 8 | 0 | / | 1 | 71* | -6 | i
COc1ccc(C2=NN(C(=O)CCCC(=O)O)C(c3cn(-c4ccccc4)nc3-c3ccccc3)C2)cc1 (centres undefined) | 0 | / | 13 | -13 | 109* | 6 | +
